Shown are actives, neighbours in structure and some others; about 7.4% of the full set was active somewhere.
FLuc modulator – inhibits or activates purified firefly luciferase, miR-21 counter-screen; Potency, µM (doses to about 57.5 µM), for the others: top-dose activity change, negative = inhibition, actives largely listed as inhibitors; purified FLuc, Km substrates, luminescence inhibition; actives 6.9% (n = 360,000); AID 588342; P08659;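 further: plate controls were vehicle for no effect and reference inhibitor for full effect; nearly all actives have a fitted effect of over 55% in size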
Target sequence (P08659 whole entry, looked up): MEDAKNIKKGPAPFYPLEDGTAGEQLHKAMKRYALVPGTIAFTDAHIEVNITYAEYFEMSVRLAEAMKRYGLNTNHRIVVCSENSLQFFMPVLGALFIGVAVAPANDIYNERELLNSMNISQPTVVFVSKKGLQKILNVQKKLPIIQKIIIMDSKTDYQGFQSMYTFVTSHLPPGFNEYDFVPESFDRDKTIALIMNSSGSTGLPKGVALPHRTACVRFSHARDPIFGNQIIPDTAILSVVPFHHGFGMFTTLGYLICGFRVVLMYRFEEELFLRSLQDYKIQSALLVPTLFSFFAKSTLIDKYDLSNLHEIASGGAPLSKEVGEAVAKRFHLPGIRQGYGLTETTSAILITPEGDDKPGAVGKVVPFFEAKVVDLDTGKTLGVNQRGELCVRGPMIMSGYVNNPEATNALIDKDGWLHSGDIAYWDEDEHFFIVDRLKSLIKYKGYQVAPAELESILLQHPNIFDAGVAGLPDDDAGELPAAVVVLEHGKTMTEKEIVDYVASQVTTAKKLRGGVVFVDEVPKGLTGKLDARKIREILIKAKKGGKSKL
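Biochemical qHTS of compounds, final roughly 60 µM downward over six points, against 10 nM purified firefly luciferase using Km concentrations of substrates (10 uM D-luciferin, 10 uM ATP) in Tris acetate pH 7.5 buffer; luminescence output.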
SMN2 splice enh – enhancers of SMN2 splice variant expression | HEK293 SMN2-luciferase splicing reporter, luminescence, 30-36 h | Potency, µM (highest dose often 46.1 µM), for inactives: at the highest dose activity change, positive = activation, most hits filed as activators | actives 2.8% (n = 210,000); further: % of control where 0% means no effect; nearly all actives have a fitted effect of over 55% in size
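HEK293 cells carry an SMN2 minigene-luciferase reporter in which exon 7 inclusion puts luciferase in frame. Cells were seeded at 2000 cells/well, attached for 10-12 hours, then exposed to compounds for 30-36 hours at 37C before ONE-Glo luminescence.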
ELG1 genotox – genotoxicity induction in ELG1-luciferase HEK293T cells | HEK293T ELG1-luciferase reporter, luminescence, 16 h | Potency, µM (top dose mostly 46 µM), inactives show top-dose activity change, positive = activation, hits mostly activators | actives 1.3% (n = 330,000) | AID 504466; further: % of control where 0% means no effect; nearly all actives have a fitted effect of over 60% in size
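Genotoxic stress is detected as increased luminescence from luciferase-tagged ELG1 in HEK293T cells, measured with ONE-Glo after a 16 hr treatment at 37 °C.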
Rab9 promoter act – activators of Rab9 promoter; actives 2.8% (n = 320,000); Huh7 Rab9 promoter-luciferase reporter, luminescence, 24 h; Potency, µM (series often up to 9.22 µM), for the others: at the highest dose activation, negative = inhibition, most hits filed as activators; further: % of control where 0% means no effect; nearly all actives have a fitted effect of over 60% in size
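Huh7 reporter line, Rab9 promoter upstream of luciferase. Compound exposure 24 h at 37 °C in reduced-serum medium with 10% FBS. Read-out: luminescence.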
NPC1 prom act – activates the NPC1 promoter | Huh7 NPC1 promoter luciferase reporter, 24 h | Potency, µM (series often up to 9.22 µM), for the others: at the top dose activation, actives largely listed as activators | actives 2.4% (n = 320,000); further: % of control where 0% means no effect; nearly all actives have a fitted effect of over 60% in size
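Huh7 cells stably carrying NPC1 promoter–luciferase, plated in Opti-MEM with 10% FBS for 2 h, were exposed to compound in DMSO for 24 h at 37 °C; luciferase reagent was added for 10 min and luminescence read.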
KinaseGlo FLuc – counter-screen: inhibitors of Kinase-Glo firefly luciferase | actives 0.28% (n = 200,000) | Kinase-Glo luciferase, ATP luminescence, 8 min | AID 1379 | Q27757 | Potency, µM (top dose mostly 38.3 µM), without a hit: top-dose activity change, negative = inhibition, hits mostly inhibitors; further: on the % scale 0 is the no-effect control and ±100 the full control effect; nearly all actives have a fitted effect of over 60% in size
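Compound is pinned into ATP-containing buffer (10 uM ATP, imidazole pH 7.2, 7 mM MgCl2). Kinase-Glo luciferase reagent is then added. Light output is recorded following an 8-min room-temperature incubation.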
Active calls of the source: *; ? = inconclusive; · = no result shown; [ ] = another dose, or the depositor's remark. The call rests on the fitted dose curve; in most records, active means well fitted curve in the direction sought with a large enough effect; inconclusive means small, poorly fitted or top-dose-only effect, or another doubt; inactive means no such curve, though single readings can be large; an effect the other way counts as inactive or inconclusive. Potency means the concentration at half of the fitted maximal effect.

SMILES	FLuc modulator	SMN2 splice enh	ELG1 genotox	Rab9 promoter act	NPC1 prom act	KinaseGlo FLuc
COc1ccc(-c2oc3cccnc3c2/C=C/c2ccc(OC)c(OC)c2)cc1	7.6µM*	·	2%	3%	2%	·
Cc1ccc(NC(=O)c2ccc(F)cc2)cc1S(=O)(=O)N1CCCCCC1	?	-36%	-10%	-10%	3%	4%
CC(=O)/C(N=Nc1ccc2c(c1)OCCO2)=C(\C)O	9.5µM*	-88%	?	5%	12%	?
O=C(Nc1ccc(F)cc1)N1CCc2ccccc2C1	24µM*	·	?	?	4µM*	-8%
COc1ccccc1C(=O)Nc1nnc(S(=O)(=O)N(C)Cc2ccccc2)s1	?	·	-4%	1%	-3%	·
Cc1ccc(-c2nn(-c3ccccc3)c3c2cnc2ccccc23)cc1C	-1%	-2%	·	·	·	·
CC(C)(C)C1CCC(=NNC(=O)c2cc3c(s2)CCCC3)CC1 (stereo not drawn)	-2%	-10%	-1%	-1%	-5%	0%
COCCNC(=O)c1cc(-c2ccccc2C)nn1CC1CC(c2cccnc2)=NO1 (stereo not drawn)	·	·	0%	·	·	·
C#CCSc1nnc(-c2ccc([N+](=O)[O-])cc2)o1	?	20%	16%	3.2µM*	26%	2%
CCN(CC)c1ccc(-n2nc3cc(C)c(NC(=O)c4ccccc4C)cc3n2)c(C)c1	7%	6.3µM*	·	·	·	·
O=C(CN1C(=O)c2ccccc2S1(=O)=O)c1ccccc1Cl	3µM*	·	-17%	?	-18%	·
Cc1c(C(=O)NCc2cccs2)oc2ccc(Br)cc12	19µM*	-20%	18µM*	14%	1%	-6%
Cc1ccc(CNc2ncnc3c2nnn3C)cc1	-5%	·	·	·	·	·
Cc1cccc(/C(N)=N/OC(=O)N2CCOCC2)c1	17µM*	-85%	8%	26%	29%	?
COc1ccccc1S(=O)(=O)CC(O)COc1ccc(C#N)cc1 (stereo not drawn)	-1%	-4%	0%	-2%	-10%	0%
CCN(CC)c1ccc(/C=C2/C(=O)ON=C2C)cc1	12µM*	-2%	6%	-3%	-2%	-3%
O=C(Cc1cccc2ccccc12)Nc1ccccc1C(=O)O	27µM*	?	?	4%	13%	4%
O=C(N/N=C/c1cc(Br)c(Br)o1)c1ccc2c(c1)OCCO2	12µM*	·	5%	2.5µM*	?	·
Cc1c(NC(=O)COC(=O)CSc2ccc([N+](=O)[O-])cc2)c(=O)n(-c2ccccc2)n1C	4%	·	0%	-4%	2%	·
Cc1ccc(-n2c(=O)c3c(c4cc(C)ccc4n3C)n(CC(=O)NCCC3=CCCCC3)c2=O)cc1	1%	·	·	·	·	·
CCN(CC(=O)Nc1ccc(NC(C)=O)cc1)C(=O)CCCOc1ccc(C(C)(C)C)cc1	15µM*	·	?	0%	0%	·
Cc1c(NC(=O)c2ccc3c(c2)C(=O)N(Cc2ccco2)C3=O)cccc1C(=O)O	15µM*	-8%	1%	-9%	0%	3%
COC(=O)c1cccc(NC(=O)c2ccc(OC)c(Cl)c2)c1	11µM*	?	6%	?	?	-4%
CCN(C(=O)COc1ncnc2scc(-c3ccc(F)cc3)c12)C1CCS(=O)(=O)C1 (stereo not drawn)	4%	7%	18µM*	13%	0%	-2%
O=C(Nc1cccc(-c2cn3ccccc3n2)c1)c1cccs1	3.4µM*	·	?	13%	21%	-2%
SMILES	FLuc modulator	SMN2 splice enh	ELG1 genotox	Rab9 promoter act	NPC1 prom act	KinaseGlo FLuc
COc1ccccc1/C=N/N1C(=O)c2cccc3cccc(c23)C1=O	0%	18%	0%	-3%	-3%	1%
Cc1cccc(C(=O)N2CCc3cc(CNC(=O)c4ccnn4C)ccc32)c1	1%	·	·	·	·	·
O=C(Nc1ccccc1F)c1ccc(OCc2ccccc2)cc1	?	22µM*	?	?	?	-6%
Oc1ccc(/C=C/c2ccnc3ccccc23)cc1	24µM*	21%	11%	17%	10%	3%
Cc1ccc(OCCC(=O)OCC(=O)Nc2ccc3c(c2)OCCO3)cc1	?	·	-1%	2%	-1%	·
CCNC(=O)c1ccccc1-c1nc(-c2ccccc2Cl)no1	19µM*	-14%	3%	7%	20%	-4%
Sc1oc(-c2ccccc2)cc1C=Nc1ccccc1	2.1µM*	-21%	12µM*	6%	0%	-3%
Cc1nc(SCc2ccc(C#N)cc2)n[nH]1	-19%	·	2%	9%	11%	·
CCOC(=O)c1ccc(N2C(=O)c3n[nH]c(C)c3C2c2ccco2)cc1 (stereo not drawn)	-1%	-34%	-2%	-4%	?	-7%
CN(CC(=O)Nc1cccc(F)c1)C(=O)CCNC(=O)c1ccc(Br)cc1	?	·	14%	25%	8%	·
CN(Cc1nc2ccccc2n1C)c1ccccc1	-13%	·	4%	5%	0%	·
CCOc1cccc(-c2cc(C(=O)N/N=C/c3ccc(OC)c(CN4CCOCC4)c3)c3ccccc3n2)c1	6µM*	-27%	-8%	-1%	-4%	3%
COCCn1c(-c2ccccc2)nc2oc3ccccc3c(=O)c2c1=O	3%	-2%	-1%	4%	-4%	0%
COc1cc(OC)cc(C(=O)N[C@H](C(=O)Nc2cc(F)ccc2C)C(C)C)c1	0%	·	2%	-1%	-5%	·
O=C(NCCCc1nc2ccccc2n1Cc1ccccc1Cl)C1CCCCC1	5%	-1%	·	·	·	·
COc1ccccc1CNC(=O)CCC(=O)N1Cc2cccc(OC)c2Oc2ncccc21	1%	·	4%	-2%	-1%	·
CC(C)(C)[C@@H]1CCC(=O)N(CC[C@H](N=[N+]=[N-])c2ccccc2)CC1	-25%	·	0%	1%	12%	·
Cc1ccn2c(c1)nc(=S)n2C(=O)c1ccccc1	0.13µM*	0.5µM*	?	0.25µM*	0.4µM*	?
CC1(C)CC(=O)C/C(=N\NC(=O)CCc2ccc(S(=O)(=O)N3CCOCC3)cc2)C1	0%	8%	0%	-1%	1%	4%
COc1ccc(S(=O)(=O)N2CCOCC2)cc1NC(=O)c1cc2c(s1)CCCC2	-22%	-5%	0%	11%	-4%	-1%
COc1ccc(/C=N/NC(=O)CCSc2nc3ccccc3s2)cc1OC	21µM*	18%	-1%	-6%	-2%	3%
O=c1c2ccccc2oc2cc(NCCCn3ccnc3)ccc12	2.4µM*	·	?	0.71µM*	1.1µM*	·
O=C(NCc1ccco1)/C(=C/C=C/c1ccccc1)NC(=O)c1ccco1	-14%	-12%	0%	10%	-1%	-4%

Screening results from PubChem BioAssay.
